Screens deposited in PubChem by National Center for Advancing Translational Sciences (NCATS).
HP1b chromo inh – HP1-beta chromodomain-methylated histone interaction inhibition | P83916 | AlphaScreen HP1-beta / biotin-H3K9me3 peptide binding | Potency, µM (top dose mostly 114 µM), for the others: at the top dose activity change, negative = inhibition, most hits filed as inhibitors | 390,000 tested, 0.56% active | AID 540317; also: nearly all actives have a fitted effect of over 70% in size
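Compound inhibition of the preformed complex between 50 nM HP1-beta and 50 nM biotinylated H3K9me3 peptide was read by AlphaScreen. Buffer was PBS pH 7.4 with 0.01% Tween-20. Incubations ran 30 min at room temperature, with 10 ug/mL donor/acceptor beads.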
JMJD2A Tudor inh – blocks the human JMJD2A Tudor domain. AlphaScreen JMJD2A-Tudor / H3K4me3 peptide binding. Potency, µM (titrated, usually from 114 µM), for the others: top-dose activity change, negative = inhibition, usual class: inhibitors. AID 504339. 390,000 tested, 4.4% active; also: % is scaled to controls: 0 for no effect and ±100 for the full control effect; nearly all actives have a fitted effect of over 50% in size
Target sequence (O75164 whole entry, looked up, the tested form may be a part): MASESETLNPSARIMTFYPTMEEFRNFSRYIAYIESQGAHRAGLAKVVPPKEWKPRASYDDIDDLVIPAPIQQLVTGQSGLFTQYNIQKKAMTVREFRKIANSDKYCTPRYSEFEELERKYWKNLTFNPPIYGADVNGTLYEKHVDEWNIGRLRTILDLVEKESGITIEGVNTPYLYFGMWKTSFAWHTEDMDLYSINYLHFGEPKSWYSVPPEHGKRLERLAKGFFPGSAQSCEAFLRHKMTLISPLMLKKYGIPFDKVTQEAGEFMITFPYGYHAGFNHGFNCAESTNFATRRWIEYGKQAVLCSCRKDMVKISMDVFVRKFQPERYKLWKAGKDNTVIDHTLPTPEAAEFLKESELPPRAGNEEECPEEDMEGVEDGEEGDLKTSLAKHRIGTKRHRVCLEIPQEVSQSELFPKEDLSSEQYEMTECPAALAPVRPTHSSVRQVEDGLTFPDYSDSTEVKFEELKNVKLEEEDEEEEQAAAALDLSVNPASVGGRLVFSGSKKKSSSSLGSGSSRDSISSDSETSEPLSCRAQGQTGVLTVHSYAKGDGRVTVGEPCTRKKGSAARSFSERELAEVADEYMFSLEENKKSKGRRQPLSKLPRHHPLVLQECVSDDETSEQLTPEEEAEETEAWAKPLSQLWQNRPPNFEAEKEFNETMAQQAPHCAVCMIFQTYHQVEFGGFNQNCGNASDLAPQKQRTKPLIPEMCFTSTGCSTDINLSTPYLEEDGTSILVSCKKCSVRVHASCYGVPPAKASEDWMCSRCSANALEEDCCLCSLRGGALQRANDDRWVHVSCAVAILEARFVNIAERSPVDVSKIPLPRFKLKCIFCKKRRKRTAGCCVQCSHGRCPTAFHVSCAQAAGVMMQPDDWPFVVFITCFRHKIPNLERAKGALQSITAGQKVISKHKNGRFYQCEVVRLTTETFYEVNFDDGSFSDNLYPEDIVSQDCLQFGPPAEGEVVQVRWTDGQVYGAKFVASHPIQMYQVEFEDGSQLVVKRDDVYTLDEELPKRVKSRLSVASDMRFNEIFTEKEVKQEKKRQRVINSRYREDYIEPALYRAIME
BAZ2B inh – BAZ2B (human) inhibition; 360,000 tested, 4.4% active; AlphaScreen BAZ2B-H3K14Ac peptide displacement; Potency, µM (top dose mostly 114 µM), inactives show top-dose activity change, negative = inhibition, actives largely listed as inhibitors; also: % is scaled to controls: 0 for no effect and ±100 for the full control effect; nearly all actives have a fitted effect of over 60% in size
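AlphaScreen luminescence quantifies BAZ2B engagement of H3K14Ac peptide; the protein and biotinylated peptide are both at 50 nM final, buffer PBS pH 7.4 with 0.01% Tween-20, all steps at room temperature.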
Sfp PPTase inh – inhibitors of Bacillus subtilis Sfp phosphopantetheinyl transferase; AID 1490; Biochemical Sfp PPTase activity, qHTS; Potency, µM, inactives show largest response in the series, negative = inhibition, most hits filed as inhibitors; 310,000 tested, 3.5% active; Q9F4F7;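 also: the enzyme is Sfp with the accession as filed and its product quenches rhodamine fluorescence; 0% = enzyme reaction without inhibitor and -100% = no enzyme wells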
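Fluorescence-quenching assay: 15 nM Sfp-PPTase preincubated 15 min at room temperature with compound, then 5 uM rhodamine-CoA and 12.5 uM BHQ-2-labelled YbbR peptide added. Fluorescence (ex 525/em 598 nm) read at start and after 30 min; difference gives rate.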
G9a inh – G9a (human) methyltransferase inhibition; Q96KQ7; G9a H3K9 monomethylation, AlphaScreen, 2 h; Potency, µM (series often up to 102 µM), for inactives: at the highest dose activity, negative = inhibition, most hits filed as inhibitors; 350,000 tested, 8.8% active; also: % is scaled to controls: 0 for no effect and ±100 for the full control effect; nearly all actives have a fitted effect of over 75% in size
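G9a (20 nM) was preincubated 15 min with compound, then reacted 2 h at room temperature with 500 nM biotin-H3K9 peptide and 20 µM SAM. Monomethyl-H3K9 detected by AlphaScreen using anti-H3K9me1 antibody.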
Starred values were filed as active, the others as inactive; u = inconclusive; x = not tested or not shown; ! = a repeat was not active; [ ] = another dose, or the depositor's remark. Hits are enriched below; roughly 12% of the tested compounds scored in any of these assays. Calls follow the shape of the dose curve; as a rule, active = well fitted curve in the direction sought with a large enough effect; inconclusive = small, poorly fitted or top-dose-only effect, or another doubt; inactive = no such curve, though single readings can be large; an effect the other way counts as inactive or inconclusive. Potency is read from the fitted curve at half-maximal effect.

SMILES | HP1b chromo inh | JMJD2A Tudor inh | BAZ2B inh | Sfp PPTase inh | G9a inh
COCCCn1c(CCC(=O)O)ccc1-c1cccs1 | -8% | -33% | u | u | u
Cc1cc2[nH]c(=O)c(=O)[nH]c2cc1S(=O)(=O)NC1CCCCC1C (stereo not given) | 36% | -19% | -1% | 19% | 1%
COc1c(OC)c2occc2c2oc(=O)ccc12 | x | x | x | -3% | -4%[2.33 µM]
CC(C)(C)NCC(O)COc1cccc2c1CCC(=O)N2 (stereo not given) | 37% | -4% | 7% | x | 3%[12.7 µM]
Cc1ccc(S(=O)(=O)n2ccc3c(OCCOCCSCC(NC(=O)OC(C)(C)C)C(=O)O)cccc32)cc1 (stereo not given) | -8% | -33% | 50µM* | 3% | -9%[12.7 µM]
O=C(Cn1nc(C(F)F)cc1C(F)F)NNC(=S)Nc1ccc([N+](=O)[O-])cc1 | -14% | u | -30% | 7% | 20µM*
CC1CCN(S(=O)(=O)c2ccc(NC(=O)C3CSC4(C)CCC(=O)N34)cc2)CC1 (stereo not given) | 8% | 79µM* | u | x | u
COC(=O)C1=C(C)NC(C)=C(C(=O)OC)C1c1ccc(-c2cccc(Cl)c2Cl)o1 | 34% | -11% | -2% | u | -18%[59 µM]
O=C1NN(c2cccc(Br)c2)C(=O)/C1=C\c1ccccc1 | 0% | -33% | -35% | 79µM* | 20µM*
O=C(Nc1cccc(F)c1)/C(=C\c1ccco1)NC(=O)c1cccs1 | -24% | -18%[57.1 µM] | -3%[57.1 µM] | 56µM* | u
COc1ccccc1-c1cc(=O)c2cc(O)ccc2o1 | x | x | x | -3% | x
O=C(CNC(=O)c1ccccc1)OC(Cc1ccccc1)C(=O)Nc1cc(C(F)(F)F)ccc1Cl (stereo not given) | x | -5% | x | x | x
CC1(c2ccccc2Cl)NC(=O)N(CC(=O)Nc2ccc(N3CCOCC3)cc2)C1=O (stereo not given) | 17% | -4% | x | x | x
Cc1ccc(-c2[nH]c(-c3ccc(C(=O)O)cc3)nc2-c2ccccc2)cc1 | -33% | u | u | -2% | u
CCOc1cc(/C=C/c2nc3cc(C)c(C)cc3s2)ccc1OCC(=O)N1CCOCC1 | 11% | -14% | -25% | u | 13µM*
CCOC(=O)N1CCC(NCCNC(=O)c2ccccc2)CC1 | 66% | 2.2µM*! | 45µM*! | -15% | 9%[0.501 µM]
Cc1cc(=O)[nH]c(SCc2cn3ccccc3n2)n1 | 32% | -7% | -18% | -13% | 50µM*
c1ccc(-c2n[nH]c3c2CCC3)cc1 | 27% | 0% | -22% | 15% | -11%[59 µM]
CC1=NN(C(N)=S)C(=O)C1N=Nc1ccc(C)cc1C (stereo not given) | x | x | -3% | -3% | u
O=[N+]([O-])c1ccc(NNC(=S)Nc2ccccc2)cc1 | 56µM* | 50µM* | 50µM* | 3.5µM* | u
O=C(COC(=O)Cn1cnc2ccccc2c1=O)NCCC1=CCCCC1 | 23% | -16% | 5% | 6% | 11µM*
Cc1cccc(-c2c3c(nc4c2c(=O)n(C)c(=O)n4C)-c2ccccc2C3O)c1 (stereo not given) | -13% | -13% | x | x | x
COc1ccc(C(C#N)N2CCC(c3ccccc3)=N2)cc1 (stereo not given) | 59% | 3% | 2% | 12% | 35µM*
CC1(C)CC(=O)C(CC2C(=O)CC(C)(C)CC2=O)C(=O)C1 | 28% | -9% | -3% | -14% | 22µM*
Cc1cccc(C)c1NC(=O)CN1C(=O)S/C(=C\c2cccn2C)C1=O | 21% | -9% | 6% | -9% | 5%[59 µM]
SMILES | HP1b chromo inh | JMJD2A Tudor inh | BAZ2B inh | Sfp PPTase inh | G9a inh
COc1ccc(S(=O)(=O)N(CC(=O)Nc2cccnc2)c2ccc(Cl)cc2)cc1 | -8% | -25% | -9% | x | -37%[59 µM]
Cn1cc(-c2nnnn2-c2ccc(Cl)cc2)c(C(F)(F)F)n1 | 17% | -27% | -3% | 4% | -33%[12.7 µM]
COc1ccccc1N1CCN(C(=O)CCNS(=O)(=O)c2cc(Br)cnc2N)CC1 | 42% | -12% | -26% | 10% | 10%
CN1CCc2c(sc3nc(SCC(=O)N4CCOCC4)n(-c4ccc(Cl)cc4)c(=O)c23)C1 | 5% | -25% | u | 5% | 71µM*
COc1ccccc1NS(=O)(=O)c1cc(C(=O)NCc2ccco2)ccc1C | 7% | 50µM* | -31% | 9% | -42%[59 µM]
Cn1c(SCC(=O)c2ccccc2)nnc1-c1ccccn1 | 38% | -9% | 79µM* | 9% | -2%
OC(COC(c1ccccc1)c1ccccc1)CN1CCN(c2cccc(Cl)c2)CC1 (stereo not given) | 30% | -28% | -13% | 10% | -23%
COc1cc(/C=C2/SC(=O)NC2=O)ccc1Oc1ccc([N+](=O)[O-])cc1[N+](=O)[O-] | -7% | -18%[11.4 µM] | u | 50µM* | u
CN(C)CCCN(Cc1cc2cc3c(cc2[nH]c1=O)OCO3)C(=S)Nc1cccc(Cl)c1 | -1% | u | -39% | -10% | 50µM*
COc1ccc(Cc2n[nH]c(=S)n2C)cc1Br | 5% | 20µM* | 11% | u | u
Cc1cc(NC(=O)Nc2nnc(N(C)Cc3ccccc3)s2)ccc1Br | 49% | 19% | 36% | x | 39%[59 µM]
Cc1ccc(S(=O)(=O)c2nc(NCc3ccc4c(c3)OCO4)sc2Cl)cc1 | 5% | -30% | -1% | 0% | 32µM*
CCOc1ccc2c(c1)c(=O)c(S(=O)(=O)c1ccc(Cl)cc1)cn2Cc1ccccc1C | 7% | -29% | -16% | x | 1%[59 µM]
Cc1c(O)c(=O)n(-c2ccccc2)n1C | 16% | -8% | 30% | u | 8.9µM*
Cc1c(C2CC(=O)N(c3ccccc3)C2=O)[nH]n(-c2ccccc2)c1=O (stereo not given) | 20% | -22% | u | 3% | 35µM*
CCOc1ccc(C(=O)Nc2cc(C)ccn2)cc1 | -3% | 13µM* | 1% | 4% | u
CCN(CC)C(=O)Oc1ccc2c(c1)O/C(=C\c1ccco1)C2=O | -19% | u | 40µM* | u | 25µM*
CC(=O)c1cccc(OCC(=O)NC2CCCCCC2)c1 | 41% | 2% | -2% | x | u
CC(C)(C)NC(=S)NCc1ccco1 | -4% | -16% | -9% | 3.5µM* | 79µM*
O=C(O)c1ccc(CSc2nc3ccccc3[nH]2)cc1 | 65% | -1% | -4% | 7% | -18%
CCOC(=O)c1[nH]c2ccccc2c1NC(C)=O | 31% | -17% | -2% | 21% | 21%[12.7 µM]
Cc1ccc(S(=O)(=O)NNC(=O)c2ccccc2O)cc1 | 4% | 3.2µM* | 1% | 4% | -9%[59 µM]
Cn1cccc1Cc1nnc(SCC(=O)Nc2ccccc2F)n1-c1ccc(F)cc1 | 18% | -29% | u | 0% | 45µM*
CCOC(=O)C1=C(C)c2ccccc2N(C(=O)OC)C1(C)C(=O)OCC (stereo not given) | 51% | -2% | x | 3.5µM* | 26%
COc1ccc(/C=N/NC(=O)c2ccncc2)cc1[N+](=O)[O-] | 40% | 2% | -16% | 9% | -3%
Cc1cccc(C)c1NC(=O)c1ccc(-c2ccc(Cl)cc2Cl)o1 | 41% | -19% | -6% | -12% | -29%
